From PubChem BioAssay (EPA / NIEHS)
Several values for one entry are separate records, joined by “and”; a condition that tells them apart may be missing. Equal values may be shown once. The source holds several records for some structures; these can differ, active in one and inactive in another. Activity calls are given as the source filed them. How the source made its calls: active means hit-call score of the fitted dose curve at least 0.9, where 1 is the maximum; inactive means score below 0.9.

Legend:
[1] = APR_HepG2_P-H2AX_72hr: Apredica 72-hour HepG2 Assay for H2AX Phosphorylation (AID 2282916); conditions: imaging, actives raise or lower the signal;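 further: phospho-histone H2A.x immunostain intensity per cell marking DNA damage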
In short: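 Phospho-H2A.x imaging endpoint in HepG2 after 72 hr compound exposure (0.39–200 uM, duplicate wells). Activity derived by bidirectional curve fitting with DMSO as baseline.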

[2] = APR_HepG2_MitoMembPot_72hr: Apredica 72-hour HepG2 Assay for Mitochondrial Membrane Potential (AID 2282917); conditions: imaging, actives raise or lower the signal
In short: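 HepG2 cells dosed 72 hr with compound at 0.39–200 uM in duplicate, 0.5% v/v DMSO final. Mitochondria stained with 250 nM MitoTracker Red CMXRos for 30 min before formaldehyde fixation, imaged by high-content fluorescence; bidirectional fit versus DMSO.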

[3] = APR_HepG2_MicrotubuleCSK_72hr: Apredica 72-hour HepG2 Assay for Microtubule CSK Stabilty (AID 2282919); conditions: HepG2 microtubule cytoskeleton, high-content imaging, actives raise or lower the signal
In short: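 HepG2, 72 hr cmpd exposure, 0.39–200 uM (10 pts, duplicate), 0.5% DMSO. 3.7% formaldehyde fix, 0.5% Triton perm, anti-alpha-tubulin/Cy5 plus Hoechst. HCS fluorescence intensity; bidirectional fit vs DMSO baseline; taxol as positive control.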

[4] = APR_HepG2_P-H2AX_24hr: Apredica 24-hour HepG2 Assay for H2AX Phosphorylation (AID 2282920); conditions: high-content imaging, actives raise or lower the signal
In short: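 HepG2 cells dosed 24 h at 0.39–200 uM (10 points, duplicate, 0.5% DMSO final). Formaldehyde-fixed and permeabilized, then immunostained for phospho-H2A.x with Hoechst. Fluorescence quantified by high-content imaging, fitted bidirectionally versus DMSO.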

[5] = APR_HepG2_StressKinase_72hr: Apredica 72-hour HepG2 Assay for Stress Kinase (AID 2282921); conditions: HepG2 stress kinase (phospho-c-Jun) imaging, actives raise or lower the signal
In short: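 Stress kinase signal reflects nuclear phospho-c-Jun staining in fixed, permeabilized cells exposed 72 h to compound at 0.39–200 uM; DMSO-normalized, fitted for increases or decreases.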

[6] = APR_HepG2_StressKinase_24hr: Apredica 24-hour HepG2 Assay for Stress Kinase (AID 2282922); conditions: HepG2 stress kinase (phospho-c-Jun) imaging, actives raise or lower the signal
In short: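 Read-out: phospho-c-Jun immunofluorescence (Cy3 secondary) quantified by high-content imaging at 20x, nuclei defined by Hoechst 33342. Human HepG2 liver cells dosed 24 hr, 0.39–200 uM, DMSO 0.5% v/v; gain or loss of signal fitted relative to DMSO.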

[7] = APR_HepG2_p53Act_72hr: Apredica 72-hour HepG2 Assay for p53 Activation (AID 2282923); conditions: high-content imaging, actives raise or lower the signal;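 further: average cellular p53 protein immunofluorescence intensity in HepG2 cells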
In short: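 Fixed-cell p53 staining (sheep primary, Cy5 secondary) measured by fluorescence imaging following 72 hr treatment at 0.39–200 uM in 0.5% DMSO; DMSO served as negative control and baseline.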

[8] = APR_HepG2_MitoMass_72hr: Apredica 72-hour HepG2 Assay for Mitochondrial Mass (AID 2282924); conditions: high-content imaging, actives raise or lower the signal;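 further: MitoTracker Red CMXRos stain intensity per cell imaged as mitochondrial mass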
In short: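 Read-out: MitoTracker Red fluorescence intensity from automated imaging (20x, six fields per well) in human HepG2 liver cells. Dosing ran 72 hr, 0.39–200 uM, 0.5% DMSO; bidirectional curve fitting versus DMSO baseline.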

[9] = ATG_CRE_CIS: Attagene CIS-FACTORIAL HepG2 Assay for human cAMP Responsive Element (CRE) binding protein 3 (AID 2282926); conditions: HepG2 CRE cis-reporter, Attagene multiplexed mRNA; actives raise or lower the signal
In short: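 Induced reporter mRNA from a CRE cis element, measured in HepG2 among many multiplexed units at 24 h. Detection used RT-PCR plus capillary electrophoresis of fluorescent fragments; DMSO served as negative control.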

[10] = target: CCAAT/enhancer-binding protein beta (Homo sapiens) (UniProt P17676); experiment: ATG_C_EBP_CIS: Attagene CIS-FACTORIAL HepG2 Assay for human CCAAT/Enhancer Binding Protein (C/EBP) beta (AID 2282927); conditions: HepG2 Attagene cis-factorial transcription factor reporter; actives raise or lower the signal
CCAAT/enhancer-binding protein beta (Homo sapiens), sequence (P17676 whole entry, looked up): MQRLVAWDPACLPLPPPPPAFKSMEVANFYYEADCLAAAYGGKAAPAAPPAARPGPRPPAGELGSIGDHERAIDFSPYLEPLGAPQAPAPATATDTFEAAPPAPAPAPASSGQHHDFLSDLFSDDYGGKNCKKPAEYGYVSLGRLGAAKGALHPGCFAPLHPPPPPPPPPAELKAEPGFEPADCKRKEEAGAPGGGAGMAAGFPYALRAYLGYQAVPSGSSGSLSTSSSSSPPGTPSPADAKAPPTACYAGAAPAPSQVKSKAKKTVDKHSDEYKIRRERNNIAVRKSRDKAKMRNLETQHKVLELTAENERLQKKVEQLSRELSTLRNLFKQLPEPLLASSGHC
In short: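 HepG2, transient MRTU transfection, 24 h treatment. RT-PCR plus CE fluorescence; DMSO negative control, bidirectional fit.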

[11] = ATG_DR4_LXR_CIS: Attagene CIS-FACTORIAL HepG2 Assay for human Liver X Receptor (LXR), DR4 submotif (AID 2282929); conditions: HepG2 Attagene DR4 cis-reporter, mRNA transcription; actives raise or lower the signal
In short: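 Transiently transfected HepG2 liver cells; cis-regulated reporters; 24 h dosing. RT-PCR plus CE read-out of reporter mRNA. DMSO baseline, bidirectional curve fitting.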

[12] = ATG_AP_1_CIS: Attagene CIS-FACTORIAL HepG2 Assay for human Activator Protein 1 (AP-1) (AID 2282931); conditions: HepG2 Attagene cis-factorial AP-1 reporter mRNA; actives raise or lower the signal
In short: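 We transfected HepG2 cells transiently with a set of cis-regulated reporter transcription units, dosed them for 24 h, and quantified reporter mRNA via RT-PCR and capillary electrophoresis, scoring gain or loss of signal relative to DMSO.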

[13] = ATG_AP_2_CIS: Attagene CIS-FACTORIAL HepG2 Assay for human Activator Protein 2 (AP-2) (AID 2282932); conditions: HepG2 AP-2 cis-reporter, Attagene transcription factor profiling; actives raise or lower the signal
In short: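 Read-out: fluorescent reporter mRNA via RT-PCR and capillary electrophoresis, 24 h post-dose in transiently transfected HepG2. Endogenous factors drive cis-promoter reporters; gain or loss of signal fitted bidirectionally against DMSO.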

[14] = ATG_BRE_CIS: Attagene CIS-FACTORIAL HepG2 Assay for human Bone Morphogenetic Protein (BMP) Response Element (BRE) (AID 2282933); conditions: HepG2 BMP response element reporter, Attagene transcription factor profiling; actives raise or lower the signal
In short: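 Endogenous transcription factor activity read in transiently transfected HepG2 cells after 24 h chemical exposure. Bidirectional curve fitting against DMSO; readout is reporter transcript level by RT-PCR with capillary electrophoresis of labelled products.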

[15] = ATG_CMV_CIS: Attagene CIS-FACTORIAL HepG2 Assay for human CMV (Internal Marker) (AID 2282928); conditions: HepG2 CMV promoter reporter, transcription factor profiling; actives raise or lower the signal;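 further: endpoint acts as a background internal control marker rather than a target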
In short: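 Reporter transcripts from transfected HepG2 cells are isolated after 24 h of chemical dosing, reverse-transcribed and amplified. Fragments labeled with 6-FAM are cut with HpaI and quantified by capillary electrophoresis; DMSO defines baseline.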

[16] = target: Aryl hydrocarbon receptor (Homo sapiens) (UniProt P35869); experiment: ATG_Ahr_CIS: Attagene CIS-FACTORIAL HepG2 Assay for human Aryl Hydrocarbon Receptor (Ahr) (AID 2282930); conditions: HepG2 AhR cis-factorial reporter transcription; actives raise or lower the signal
Aryl hydrocarbon receptor (Homo sapiens), sequence (P35869 whole entry, looked up): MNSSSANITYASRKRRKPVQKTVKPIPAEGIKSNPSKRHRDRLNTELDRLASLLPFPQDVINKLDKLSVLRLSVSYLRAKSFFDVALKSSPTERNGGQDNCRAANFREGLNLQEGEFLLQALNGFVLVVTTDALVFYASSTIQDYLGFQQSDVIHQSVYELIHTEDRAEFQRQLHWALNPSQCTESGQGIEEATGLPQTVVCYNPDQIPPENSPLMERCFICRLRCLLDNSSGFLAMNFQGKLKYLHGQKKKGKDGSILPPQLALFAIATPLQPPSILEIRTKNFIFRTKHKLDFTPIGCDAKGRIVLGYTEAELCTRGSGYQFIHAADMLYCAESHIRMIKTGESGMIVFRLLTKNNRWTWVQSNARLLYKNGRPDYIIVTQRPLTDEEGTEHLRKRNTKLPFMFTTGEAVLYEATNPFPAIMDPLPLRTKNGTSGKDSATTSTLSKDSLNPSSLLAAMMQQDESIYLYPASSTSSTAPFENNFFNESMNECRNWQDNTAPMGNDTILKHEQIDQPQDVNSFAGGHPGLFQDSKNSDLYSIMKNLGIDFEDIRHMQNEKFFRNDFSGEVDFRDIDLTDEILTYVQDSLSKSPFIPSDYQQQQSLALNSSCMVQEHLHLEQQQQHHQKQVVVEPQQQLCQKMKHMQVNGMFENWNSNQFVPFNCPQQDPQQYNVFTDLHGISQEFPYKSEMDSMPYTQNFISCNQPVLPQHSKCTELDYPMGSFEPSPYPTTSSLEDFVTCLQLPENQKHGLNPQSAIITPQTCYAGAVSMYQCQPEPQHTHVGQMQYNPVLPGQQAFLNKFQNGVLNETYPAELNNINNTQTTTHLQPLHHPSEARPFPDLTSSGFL
In short: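 Endogenous factor activity is tracked through cis-promoter reporter units transfected into HepG2 cells. Transcript levels at 24 h are read by fluorescent RT-PCR and capillary electrophoresis, with activity in either direction scored relative to DMSO.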

[17] = target: Retinoic acid receptor alpha (Homo sapiens) (UniProt P10276); experiment: ATG_DR5_RAR_CIS: Attagene CIS-FACTORIAL HepG2 Assay for human Retinoic Acid Receptor Alpha (RARE), DR5 submotif (AID 2282934); conditions: HepG2 Attagene cis-factorial RARE DR5 reporter, mRNA; actives raise or lower the signal
Retinoic acid receptor alpha (Homo sapiens), sequence (P10276 whole entry, looked up): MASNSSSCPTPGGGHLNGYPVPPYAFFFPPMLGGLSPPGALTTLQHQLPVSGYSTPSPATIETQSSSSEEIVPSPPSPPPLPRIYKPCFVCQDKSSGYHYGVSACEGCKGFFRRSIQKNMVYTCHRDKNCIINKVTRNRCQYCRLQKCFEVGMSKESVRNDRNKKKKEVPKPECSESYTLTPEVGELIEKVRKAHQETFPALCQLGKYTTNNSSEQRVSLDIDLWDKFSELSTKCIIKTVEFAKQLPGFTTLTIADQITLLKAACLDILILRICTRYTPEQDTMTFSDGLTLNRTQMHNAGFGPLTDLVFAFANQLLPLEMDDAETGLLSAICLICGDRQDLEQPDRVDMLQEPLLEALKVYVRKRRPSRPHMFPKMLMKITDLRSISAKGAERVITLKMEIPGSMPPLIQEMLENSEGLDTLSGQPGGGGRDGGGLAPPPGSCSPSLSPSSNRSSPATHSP
In short: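 After 24 h of chemical exposure, transiently transfected HepG2 cells were lysed for total RNA; the DR5-regulated reporter transcript was quantified via RT-PCR and capillary electrophoresis, with activity fitted bidirectionally against DMSO.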

[18] = APR_HepG2_NuclearSize_72hr: Apredica 72-hour HepG2 Assay for Nuclear Size (AID 2282925); conditions: high-content imaging, actives raise or lower the signal
In short: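 Read-out: nuclear diameter from Hoechst 33342 images (ArrayScan, 20x, six fields/well), via cell-cycle image analysis. HepG2 were dosed 0.39–200 uM for 72 hr in 0.5% DMSO. Bidirectional fit relative to DMSO.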

[19] = target: Transcription factor E2F1 (Homo sapiens) (UniProt Q01094); experiment: ATG_E2F_CIS: Attagene CIS-FACTORIAL HepG2 Assay for human E2F Transcription Factor 1 (AID 2282935); conditions: HepG2 Attagene cis-reporter, E2F reporter RNA transcripts; actives raise or lower the signal
Transcription factor E2F1 (Homo sapiens), sequence (Q01094 whole entry, looked up): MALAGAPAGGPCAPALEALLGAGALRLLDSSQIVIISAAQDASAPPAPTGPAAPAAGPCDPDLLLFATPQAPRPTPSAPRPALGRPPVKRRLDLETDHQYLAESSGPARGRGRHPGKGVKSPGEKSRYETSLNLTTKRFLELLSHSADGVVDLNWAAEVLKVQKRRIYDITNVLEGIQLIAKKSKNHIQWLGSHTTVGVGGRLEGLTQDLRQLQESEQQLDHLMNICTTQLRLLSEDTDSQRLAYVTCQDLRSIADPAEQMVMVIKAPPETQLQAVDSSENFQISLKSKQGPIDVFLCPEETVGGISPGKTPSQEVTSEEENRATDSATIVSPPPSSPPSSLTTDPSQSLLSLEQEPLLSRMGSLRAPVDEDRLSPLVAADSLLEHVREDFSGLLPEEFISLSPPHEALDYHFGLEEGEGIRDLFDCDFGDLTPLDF
In short: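 Transient MRTU transfection of HepG2; 24 h compound exposure; RNA → oligo(dT) RT → PCR → FAM label → HpaI cut → CE fluorescence. Gain/loss of signal fit against DMSO.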

Measured: AC50

Brc1ccc(Oc2ccccc2)cc1
active: [11] 155 µM
not listed: [15] | [16] | [17] | [18] | [19]
inactive: all other assays above

CCCCC(CC)COC(=O)c1ccc(C(=O)OCC(CC)CCCC)c(C(=O)OCC(CC)CCCC)c1 (centres undefined)
not listed: [18] | [19]
inactive: all other assays above

Clc1ccc(C(c2ccc(Cl)cc2)C(Cl)Cl)cc1
inactive: [2] | [6] | [8] | [16] | [14]
active: [1] 104 µM | [3] 156 µM | [4] 108 µM | [5] 114 µM | [7] 87.1 µM | [9] 54.5 µM | [10] 54.8 µM | [15] 52.9 µM | [11] 17.1 µM | [13] 54.5 µM

Nc1ccc(N=Nc2ccccc2)cc1
active: [1] 63.4 µM | [7] 71.1 µM | [13] 169 µM | [14] 59.4 µM
not listed: [2] | [3] | [8] | [15] | [16]
inactive: all other assays above

CC(C)(C)OOC(C)(C)CCC(C)(C)OOC(C)(C)C
active: [2] 52.8 µM | [11] 100 µM | [12] 100 µM | [14] 161 µM
not listed: [15] | [16] | [18] | [19]
inactive: all other assays above

O=P(OCCCl)(OCCCl)OCCCl
not listed: [2] | [3] | [8] | [12] | [19]
inactive: all other assays above

CCCCCOC(=O)c1ccccc1C(=O)OCCCCC
active: [11] 150 µM
not listed: [12] | [15] | [17] | [18]
inactive: all other assays above

N#CC(Br)Br
active: [1] 96.9 µM | [4] 88.8 µM
not listed: [7] | [12]
inactive: all other assays above

N#CC(Br)(Br)C(N)=O
not listed: [16] | [18] | [19]
inactive: all other assays above

Clc1ccc(C(c2ccc(Cl)cc2)C(Cl)(Cl)Cl)cc1
active: [1] 50.2 µM | [2] 30.4 µM | [4] 50.5 µM | [6] 51.9 µM | [11] 27.6 µM
not listed: [12] | [15] | [17] | [18]
inactive: all other assays above

C[C@]12C=CC3=C4CCC(=O)C=C4CC[C@H]3[C@@H]1CC[C@@H]2O
inactive: [1] | [2] | [3] | [4] | [5] | [6] | [8] | [9] | [10] | [11] | [13] | [14] | [19]
active: [9] 68.8 µM | [10] 18 µM | [11] 19.8 µM | [13] 19.8 µM and 26.5 µM and 7.78 µM
